Source: PubChem BioAssay
In the library only some 5.2% were active in any assay of this set; here they are far more common.
esBAF inh: Bmi1 luciferase reporter increase in mESCs, primary screen, esBAF inhibitor project, mouse ES cells, Bmi1 luciferase knock-in, single point; 24 h; 100% = twice the neutral-well signal; reporter increase, % at 12.5 µM; 350,000 tested, 2% active; in the data active = activation above about 40%;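 also: 0% = median of the plate's neutral control wells and 100% = double that signal; a rise in the Bmi1 reporter signal indicates esBAF inhibition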
Vif imaging: HIV Vif self-association inhibitors, primary screen, imaging, HEK293T, single point. AID 602346, 2012. inhibition, % at 7.49 µM. 340,000 tested, 0.35% active. HEK293T cells, Vif self-association by quenched fluorescence, 24 h; in the data active = inhibition above about 50%, passing the limit was not always enough
SMARCA2 act: SMARCA2 (BRM) function activators, primary screen, cell-based, luminescence, high throughput; activation, % at 9.1 µM; 370,000 tested, 1% active; MG213 cells, MMTV-luciferase reporter, dexamethasone, overnight; AID 652017, 2013; in the data active = activation above about 7.8%;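 also: 0% = vehicle wells and 100% = reference activator wells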
SKN-1 block: suppressors of acrylamide-induced Pgst-4::GFP reporter in worms, primary screen, SKN-1 inhibitor project, whole organism, uHTS, GFP/RFP fluorescence ratio, strain VP596; 360,000 tested, 0.49% active; C. elegans VP596 Pgst-4::GFP/RFP ratio, 24 h; AID 624304, 2012; inhibition, % at 21.8 µM;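 active = interference check ratio from 0.5 to 1.5 plus GFP to RFP signal ratio inhibition reaching or exceeding a fixed threshold, cut at about 30% in these data, passing the limit was not always enough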
NR3A LBD binder: binders of NR3A ligand-binding domain, primary screen, biophysical, differential scanning fluorimetry, uHTS | Glutamate receptor ionotropic, NMDA 3A (GRIN3A) ligand-binding domain | NR3A LBD differential scanning fluorimetry, Tm shift; 0% = protein alone, 100% = glycine-bound protein | Tm shift relative to glycine control, % at 25 µM | 340,000 tested, 2.5% active | AID 1259313, 2017;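 active = melting temperature shift of at least 10% of the positive control shift, at one fixed dose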
NadD block: inhibitors of S. aureus NadD, primary screen, biochemical, colorimetric, uHTS | inhibition, % at 20 µM | purified NadD enzyme, colorimetric absorbance read-out | 360,000 tested, 0.78% active | AID 602399, 2012 | Nicotinate-nucleotide adenylyltransferase NadD (Staphylococcus aureus N315); in the data active = inhibition above about 26%
Starred values were filed as active, the others as inactive; ? = inconclusive; · = no result given.

SMILES	esBAF inh	Vif imaging	SMARCA2 act	SKN-1 block	NR3A LBD binder	NadD block
C/C(=N/NC(=O)c1nnn(-c2nonc2N)c1-c1ccccc1)c1ccc2c(c1)OCO2	-7.8	-8.3	-1.6	12.9	-0.5	0.8
C[C@@H]1CCCCO[C@@H](CN(C)C(=O)Nc2ccc(C(F)(F)F)cc2)[C@@H](C)CN([C@@H](C)CO)C(=O)c2cc(N(C)C)ccc2O1	-6.7	·	·	·	·	·
CN(C)c1ccc(N=c2sc3ccccc3n2C)cc1	81.9*	2.2	3.0	17.9	-1.6	1.8
COc1ccc(S(=O)(=O)N2Cc3ccccc3CC2C(=O)Nc2nccs2)cc1OC (centres undefined)	44.5*	0.4	5.1	8.2	-1.7	3.7
CC(C)(C)c1ccc(C(=O)NC(=S)NCC2CCCO2)cc1 (centres undefined)	·	0.3	1.7	-6.6	1.9	-6.2
O=C1CCC2CN3CCc4c([nH]c5ccccc45)C3CC2C1 (centres undefined)	-1.8	11.2	-6.2	8.0	·	2.6
Cc1ccc(NC(=O)COC(=O)Cc2c[nH]c3ccccc23)cc1C	-5.5	?	-3.0	-6.6	1.8	-6.1
CC(=O)Nc1ccc2nc(NC(=O)C(Cl)(Cl)Cl)sc2c1	·	-4.6	0.3	14.7	-8.7	0.3
Cc1cnc(C(=O)Nc2cccc3ncccc23)cn1	5.7	·	-3.9	-12.4	1.0	-1.4
CS(=O)(=O)Nc1ccc(C(=O)Nc2ccc(S(=O)(=O)Nc3nccs3)cc2)cc1	0.3	-1.8	-0.9	-2.6	-0.5	-1.0
Nc1n[nH]c(N)c1N=Nc1ccccc1F	9.3	14.7	-1.0	-2.0	32.3*	6.1
CCc1nn2cc(C(=O)c3cc(Cl)ccc3O)cnc2c1-c1ccc(F)cc1	·	-0.1	-1.8	11.0	26.7*	7.2
Cc1ccc(-c2nc(CN3CCN(C(=O)C4CCCO4)CC3)cs2)cc1 (centres undefined)	-1.9	-23.2	-1.9	-1.4	11.1*	1.9
C/C(=N\NC(=O)CCc1c[nH]c2ccccc12)c1cccc([N+](=O)[O-])c1	·	6.0	-4.5	5.4	-26.6	-4.9
CN(C)c1nc(=NCc2ccco2)ss1	-5.6	-2.7	·	-1.8	-6.7	2.6
Fc1c(F)c(-n2nnc3ccccc32)c(F)c(F)c1Cl	-0.7	60.4*	2.6	3.5	0.5	-5.5
COc1ccc2sc(NC(C)=O)nc2c1	27.0	-3.3	2.1	-14.1	-0.5	-4.0
O=C(NCC1CCCO1)c1c(O)c2ccccc2[nH]c1=O (centres undefined)	50.8*	31.5	1.8	20.0	-1.7	2.7
COc1cc(/C=C/C=C2/CC/C(=C/C=C/c3ccc(O)c(OC)c3)C2=O)ccc1O	·	-13.7	-4.0	17.8	3.0	70.3*
Fc1ccccc1CSc1ncnc2c1ncn2C1CCCO1 (centres undefined)	68.8*	-10.7	2.3	7.8	0.8	3.8
Cc1cccc(N=C2NC(=O)/C(=C/c3cccn3C)S2)c1C	16.9	-3.1	-3.6	40.7*	-3.7	-5.0
CCOc1ccc(C(=O)NCC(=O)OCc2c(F)cccc2Cl)cc1OCC	·	-3.4	-1.8	9.2	13.7*	-10.4
O=C(CC1SC(=NCCc2ccccc2)N(/N=C/c2cccs2)C1=O)Nc1ccc(Cl)cc1 (centres undefined)	·	-1.5	-0.6	17.7	20.7*	2.2
C[C@H]1CN([C@@H](C)CO)C(=O)c2cc(NC(=O)Nc3ccc(C(F)(F)F)cc3)ccc2O[C@@H]1CN(C)Cc1ccc(-c2ccccc2)cc1	-1.3	·	·	·	·	·
O=[N+]([O-])c1ccc(-c2cn(-c3ccccc3F)c(=S)[nH]2)cc1	·	-3.6	2.2	-1.6	0.8	6.5
Clc1cccc(-c2csc(Nc3cccnc3)n2)c1	·	-3.7	-2.3	-4.0	28.8*	-1.9
Cc1ccc(NC(=O)c2ccc3c(c2)OCCO3)cc1	-51.4	6.1	0.5	-1.8	-1.3	-3.1
